Screening data as filed in PubChem BioAssay.
Giardia kill = Small Molecules that selectively kill Giardia lamblia: qHTS. AID 540267, 2011. 340,000 tested, 0.15% active. Giardia lamblia trophozoite viability. activity change, % at 7.66 µM, hits read low; in the data active = activity change below about -80%; inconclusive = between about -30% and that limit;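 note: parasites exposed to compound for two days anaerobically before the ATP read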
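Trophozoite viability was measured as ATP-dependent luminescence, read 15-30 min after reagent addition. Before that, parasites at 100 cells/well were exposed to compounds for 48 h, anaerobically, at 37 deg C.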
Coupling enz = qHTS Assay for Inhibitors of Fructose-1,6-bisphosphate Aldolase from Giardia Lamblia: Coupling assay counterscreen; coupling enzyme system counterscreen, AmpLite Red fluorescence; activity change, negative = inhibition, % at 58.2 µM, hits read low; 290,000 tested, 0.67% active; AID 2472, 2010; in the data active = activity change below about -30%
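First, compound is pin-transferred into glyceraldehyde-3-phosphate coupling-enzyme reagent at 57.5 uM final and held 10 min at RT. Next, substrate, coupling system and AmpLite Red are added. After 20 min RT, fluorescence (525/598 nm) is read.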
Sfp PPTase inh = qHTS Assay for Inhibitors of Bacillus subtilis Sfp phosphopantetheinyl transferase (PPTase); Biochemical Sfp PPTase activity, qHTS; Potency, µM, for the others: largest response in the series, negative = inhibition, most hits filed as inhibitors; 310,000 tested, 3.5% active;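 note: the enzyme is Sfp with the accession as filed and its product quenches rhodamine fluorescence; potency is the fitted concentration of half-maximal effect; 0% = enzyme reaction without inhibitor and -100% = no enzyme wells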
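After 15 min at room temperature with compound, 15 nM Sfp received 5 uM rhodamine-CoA plus 12.5 uM BHQ-2-ybbR (50 mM Hepes pH 7.6, 10 mM MgCl2). Rate came from the fluorescence difference over 30 min, ex 525/em 598 nm.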
ELG1 DNA repair = qHTS screen for small molecules that inhibit ELG1-dependent DNA repair in human embryonic kidney (HEK293T) cells expressing luciferase-tagged ELG1; 330,000 tested, 2.3% active; HEK293T ELG1-luciferase reporter, luminescence, 16 h; DNA damage induced by 5-fluorouridine; AID 504467, 2011; Potency, µM (series often up to 46.1 µM), without a hit: top-dose activity change, negative = inhibition, most hits filed as inhibitors; note: potency is the fitted concentration of half-maximal effect; nearly all actives have a fitted effect of over 55% in size
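HEK293T cells expressing luciferase-tagged ELG1 (2,000/well) received 5-Fluorouridine plus compound or DMSO for 16 hr at 37 °C. Luciferase was read by ONE-Glo luminescence after 30 min at room temperature.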
An asterisk follows results filed as active; ? = inconclusive; . = no result given. An excerpt weighted towards active compounds, which were near 5.5% of everything screened. Unless noted, calls come from the whole dose curve; as a rule, active = well fitted curve in the direction sought with a large enough effect; inconclusive = small, poorly fitted or top-dose-only effect, or another doubt; inactive = no such curve, though single readings can be large; an effect the other way counts as inactive or inconclusive. Unless noted, % is set by controls: 0 for no effect and ±100 for the full control effect.

SMILES	Giardia kill	Coupling enz	Sfp PPTase inh	ELG1 DNA repair
O=C(CSc1ccc(-c2ccco2)nn1)NCc1ccc(F)cc1	17.2	6.6	?	0.4%
Cc1c(Cc2ccccc2)c(=O)oc2cc(OCc3nn[nH]n3)ccc12	-9.5	18.9	79.4µM*	1.9%
CSc1ccccc1NC(=O)COC(=O)Cn1cc(C(F)(F)F)ccc1=O	23.2	.	.	23.4%
Cc1ccc(C)c(N2CCN(C(=O)c3ccc(NC4=NC5CS(=O)(=O)CC5S4)cc3)CC2)c1 (configuration not stated)	11.8	2.4	3.4%	1.1%
O=C(Nc1ncccc1O)c1ccc(Cl)c(S(=O)(=O)N2CCCCC2)c1	7.2	.	.	3.0%
O=C1[C@@H]2[C@H]3[C@H](O)[C@H](O)C/C(=N/OC[C@@H](O)COCc4ccco4)[C@H]3CC[C@H]2C(=O)N1c1ccc(F)cc1F	.	-30.4*	13.1%	.
Cc1cc([N+](=O)[O-])ccc1NC(=O)c1ccco1	-23.6	1.5	14.5%	2.0%
CCOc1ccc(N(CC(=O)Nc2cccc(N(C)S(C)(=O)=O)c2)S(=O)(=O)c2ccccc2)cc1	12.1	-4.0	25.9%	13µM*
C[C@H]1Cc2c(COc3ccccc3)nc3c(c2CO1)CN(S(=O)(=O)c1ccc2c(c1)OCCN2C)CC3	.	-0.2	7.4%	.
O=C(Nn1cnnc1)c1ccc(Cl)cc1	-8.6	4.9	5.2%	0.1%
O=C(c1ccco1)N1CCN(C(c2ccc(F)cc2)c2nnnn2Cc2cccs2)CC1 (configuration not stated)	22.0	1.0	-18.2%	-7.2%
Cc1onc(-c2c(F)cccc2Cl)c1C(=O)NC1C(=O)N2C1SC(C)(C)C2C(=O)O (configuration not stated)	.	.	-20.6%	.
CN(C)CCCNc1cc(C(C)(C)C)nc2c(-c3ccccc3)cnn12	0.4	-7.1	50.1µM*	?
COc1cc(NC(=S)N2CCN(C(=O)c3ccco3)CC2)c(OC)cc1Cl	-26.1	-0.3	56.2µM*	0.9%
Nc1ncnc2c1ncn2[C@@H]1O[C@H](C(=O)NC2CC2)[C@@H](O)[C@H]1O	.	.	4.9%	.
O=C1C2C(C(=O)N1/N=C/c1ccc(N3CCCCC3)o1)C1C=CC2C12CC2 (configuration not stated)	8.0	-5.6	1µM*	-0.8%
Oc1ccc(-c2n[nH]c(=S)n2-c2ccc3c(c2)OCCO3)c(O)c1	-7.5	-3.0	?	3.66µM*
CC(C)(C)c1ccc(C(=O)NNC(=S)NC(=O)c2cccnc2)cc1	14.9	1.8	9.0%	?
Cc1ccc(NC(=O)Cc2n[nH]c(=O)c3ccccc23)cc1S(=O)(=O)N1CCCCCC1	6.1	.	.	?
Cc1ccc(NC(=O)c2cc(N3C(=O)C=CC3=O)ccc2N2CCOCC2)cc1	-12.4	4.6	4.47µM*	4.4%
CC(=O)Nc1ccc(-c2csc(NNC(=O)c3ccc(C)cc3)n2)cc1	-4.5	4.7	7.94µM*	-20.0%
Cn1c(SCC(=O)Nc2cccc(F)c2)nc2c(c1=O)SCC2	15.2	.	12.4%	?
CCCCN(C)C(=O)C(Cc1ccccc1)NS(=O)(=O)c1ccc2c(c1)c(=O)n(C)c(=O)n2C (configuration not stated)	-10.3	1.0	6.8%	14.6µM*
COc1ccc(C(c2nnnn2C(C)(C)C)N2CCN(C(=O)c3ccco3)CC2)cc1 (configuration not stated)	0.4	1.4	7.9%	29.1%
COc1cc(OC)cc(C(=O)NNc2nc3cc4c(cc3s2)OCO4)c1	-21.8	-0.6	79.4µM*	12.0%
SMILES	Giardia kill	Coupling enz	Sfp PPTase inh	ELG1 DNA repair
CCN(CC)CCN(C(=O)c1cc2c(ccc3ccccc32)oc1=O)c1nc2cc3c(cc2s1)OCCO3	-12.6	-2.6	39.8µM*	?
COc1ccc(N2C(=O)CC(Sc3ncn[nH]3)C2=O)c(OC)c1 (configuration not stated)	-1.7	-2.5	5.62µM*	-15.3%
Cc1ccc2c(C)cc[n+](CCCS(=O)(=O)[O-])c2c1	-11.5	-5.2	17.4%	36.3%
Cc1ccc(S(=O)(=O)Nc2ccc(S(=O)(=O)Nc3nccs3)cc2)c([N+](=O)[O-])c1	-3.2	1.1	-16.6%	9.7%
CCOC(=O)c1sc2nc(C)nc(SCC(=O)N(CC)C3CCS(=O)(=O)C3)c2c1C (configuration not stated)	-3.3	2.2	19.2%	16.4µM*
NNC(=O)c1cc(O)c(O)c(O)c1	1.1	-3.0	31.6µM*	3.4%
COc1ccc(-n2c(C)c3c(OC)cccc(=O)c3c2C)cc1	-4.0	-2.5	-17.9%	-5.0%
Cc1cc(=S)nc(-c2ccccn2)[nH]1	?	-0.1	35.5µM*	?
Nc1nc(=S)c2n[nH]nc2[nH]1	17.5	.	.	.
Cc1nc2sc(C(c3ccco3)N3CCN(c4ccc(F)cc4)CC3)c(O)n2n1 (configuration not stated)	2.5	0.8	44.7µM*	0.1%
CC(NS(=O)(=O)c1ccc(OCC(=O)N2CCOCC2)c(Cl)c1)c1ccccc1 (configuration not stated)	-6.1	-0.3	1.7%	14.6µM*
CCN(C(=O)COc1cc(=O)n(CC)c2ccccc12)c1cccc(Cl)c1	3.1	4.4	-4.7%	-10.4%
O=C(COc1ccc(Cl)cc1)Nc1ccccc1C(=O)NCc1cccnc1	1.3	.	4.7%	-10.2%
Cc1[nH]c2ccc3ncccc3c2c1C	9.6	-38.6*	-53.3%	2.5%
CN(C)c1ccc(Nc2nc(N)c([N+](=O)[O-])c(N3CCOCC3)n2)cc1	16.5	-6.7	?	16.4µM*
Oc1c(Br)cc(Br)cc1CNc1ccc(F)cc1	-1.5	-33.1*	-26.7%	5.9%
NCCC[C@@H](CC(=O)N[C@@H]1CCNC[C@H]1C(=O)N[C@H](CC(=O)N[C@@H](CCC(=O)O)CC(=O)O)Cc1c[nH]c2ccccc12)NC(=O)C[C@H](CO)NC(=O)[C@@H]1CCCC[C@H]1N	.	-0.3	13.0%	.
COc1ccc(C(c2c(N)[nH]c(=S)[nH]c2=O)c2c(N)[nH]c(=S)[nH]c2=O)cc1	3.8	-1.7	79.4µM*	14.5%
COc1cc(/C=C2/C(=N)N3C(=NC2=O)SN=C3S(=O)(=O)C(C)C)ccc1OS(=O)(=O)c1ccccc1	.	11.9	56.2µM*	15.9%
CN(c1ccccc1C(=O)N1CCN(c2cccc(Cl)c2)CC1)S(C)(=O)=O	4.2	0.8	16.8%	-14.7%
CC1=C(C(=O)Nc2ccc([N+](=O)[O-])cc2)C(c2cccc(C(F)(F)F)c2)NC(=S)N1c1ccccc1 (configuration not stated)	-7.6	-1.6	14.4%	?
CC(=O)OCC(=O)[C@@]12OC(C)(C)OC1CC1C3CC(F)C4=CC(=O)C=C[C@@]4(C)[C@@]3(F)C(O)C[C@]12C (some centres not stated)	.	4.2	11.4%	.
CCn1c2ccccc2c2nnc(SCCCn3c(=O)[nH]c4ccccc43)nc21	11.9	-3.0	?	23.1µM*
CN1CCc2c(OCc3ccc(F)cc3)cccc2C1=O	7.8	-7.2	2.4%	10.3%
CN(C)c1cccc2c1c(NC(=O)c1ccc(Cl)cc1)nn2C	13.9	-36.7*	-12.1%	-2.9%
CCOC(=O)c1cc(CC)sc1N1C(=O)CC(Sc2ncccc2C(=O)O)C1=O (configuration not stated)	-10.1	9.3	-20.3%	11.5%
